# Measurements: the supplement of paper PMC10849652
# Targets with a hit are over-represented here; the source holds about 8,800 in all. About 0.5% of all pairs of compound and target were hits.
# Compound: CCn1c(C(=O)N(C2CC2)C2CC2)cc2c3c(ncn3C)c(Nc3cc(C)n(C)n3)nc21
# Test: log2 fold change, soluble protein after heating vs DMSO (PISA); higher = thermal stabilisation; K562 lysate, 10 uM; active = over 0.2 and 3.5 SD of the protein, either way, in both replicates (recomputed)
# How it was run: (§1)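 Thermal stability, expressed as log-two fold change relative to solvent controls, is given from duplicates. Crude K562 extract in PBS pH 7.4 with 1 mM MgCl2, at 1 mg/mL protein, was treated with 10 μM compound for 30 min and heated in aliquots for 3 min across 48°C-58°C. After pooling, adjustment to 0.5% NP-40 at 4°C and centrifugation at 21,000xg for 90 min, supernatant protein was measured by TMTpro 16plex LC-MS/MS with channel sums equalised.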
# Chain of UniProt Q14008 (Q14008 whole entry, looked up): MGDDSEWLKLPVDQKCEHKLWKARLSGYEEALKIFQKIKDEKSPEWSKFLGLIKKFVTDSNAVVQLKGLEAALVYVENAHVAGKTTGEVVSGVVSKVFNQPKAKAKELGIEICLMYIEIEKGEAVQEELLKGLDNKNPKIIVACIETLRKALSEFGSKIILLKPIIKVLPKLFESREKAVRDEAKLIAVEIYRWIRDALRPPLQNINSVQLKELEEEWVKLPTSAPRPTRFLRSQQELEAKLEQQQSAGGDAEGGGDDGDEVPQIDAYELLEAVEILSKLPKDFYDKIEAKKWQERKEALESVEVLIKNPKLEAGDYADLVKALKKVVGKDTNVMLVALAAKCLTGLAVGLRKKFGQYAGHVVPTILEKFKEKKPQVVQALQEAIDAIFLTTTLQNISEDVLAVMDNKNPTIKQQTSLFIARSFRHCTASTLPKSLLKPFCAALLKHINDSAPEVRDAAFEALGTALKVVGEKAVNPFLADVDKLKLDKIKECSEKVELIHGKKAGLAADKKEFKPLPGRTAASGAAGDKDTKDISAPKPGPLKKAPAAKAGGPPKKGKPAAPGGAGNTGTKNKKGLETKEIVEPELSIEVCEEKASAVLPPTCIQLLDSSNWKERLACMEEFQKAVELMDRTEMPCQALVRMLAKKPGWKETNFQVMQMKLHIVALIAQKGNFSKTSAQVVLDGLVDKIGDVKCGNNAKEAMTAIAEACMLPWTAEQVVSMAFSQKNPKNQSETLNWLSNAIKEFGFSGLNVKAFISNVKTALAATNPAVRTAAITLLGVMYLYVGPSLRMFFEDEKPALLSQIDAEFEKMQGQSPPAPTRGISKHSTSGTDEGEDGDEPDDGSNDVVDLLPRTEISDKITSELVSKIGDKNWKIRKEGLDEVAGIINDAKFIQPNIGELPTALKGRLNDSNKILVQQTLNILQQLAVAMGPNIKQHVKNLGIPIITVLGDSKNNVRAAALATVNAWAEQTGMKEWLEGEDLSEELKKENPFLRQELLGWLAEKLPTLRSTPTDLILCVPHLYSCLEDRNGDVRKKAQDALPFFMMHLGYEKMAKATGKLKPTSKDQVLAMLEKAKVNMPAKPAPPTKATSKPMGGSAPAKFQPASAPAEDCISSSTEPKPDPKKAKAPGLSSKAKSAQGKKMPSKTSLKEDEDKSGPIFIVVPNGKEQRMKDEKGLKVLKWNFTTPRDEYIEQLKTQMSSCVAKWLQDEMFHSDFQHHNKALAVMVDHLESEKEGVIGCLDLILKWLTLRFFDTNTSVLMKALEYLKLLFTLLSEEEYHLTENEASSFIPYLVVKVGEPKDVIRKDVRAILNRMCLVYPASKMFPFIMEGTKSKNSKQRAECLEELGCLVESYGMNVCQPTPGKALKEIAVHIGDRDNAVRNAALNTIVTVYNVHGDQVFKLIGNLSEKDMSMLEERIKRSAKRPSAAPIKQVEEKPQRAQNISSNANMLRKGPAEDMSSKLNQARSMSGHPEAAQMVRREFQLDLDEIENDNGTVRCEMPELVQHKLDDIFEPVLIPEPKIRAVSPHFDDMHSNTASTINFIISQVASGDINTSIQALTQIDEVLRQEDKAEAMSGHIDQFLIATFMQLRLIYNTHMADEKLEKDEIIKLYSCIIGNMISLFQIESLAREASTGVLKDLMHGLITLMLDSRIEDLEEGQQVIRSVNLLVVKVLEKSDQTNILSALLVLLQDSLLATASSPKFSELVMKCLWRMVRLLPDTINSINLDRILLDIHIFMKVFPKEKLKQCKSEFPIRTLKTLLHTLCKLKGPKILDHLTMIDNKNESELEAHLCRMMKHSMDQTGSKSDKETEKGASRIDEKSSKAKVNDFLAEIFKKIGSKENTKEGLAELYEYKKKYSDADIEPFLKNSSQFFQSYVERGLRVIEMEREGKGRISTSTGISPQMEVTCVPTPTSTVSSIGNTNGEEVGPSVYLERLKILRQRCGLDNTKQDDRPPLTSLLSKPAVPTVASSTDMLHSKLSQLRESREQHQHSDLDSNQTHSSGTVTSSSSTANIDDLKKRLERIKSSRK
# Chain of UniProt O60716 (O60716 whole entry, looked up): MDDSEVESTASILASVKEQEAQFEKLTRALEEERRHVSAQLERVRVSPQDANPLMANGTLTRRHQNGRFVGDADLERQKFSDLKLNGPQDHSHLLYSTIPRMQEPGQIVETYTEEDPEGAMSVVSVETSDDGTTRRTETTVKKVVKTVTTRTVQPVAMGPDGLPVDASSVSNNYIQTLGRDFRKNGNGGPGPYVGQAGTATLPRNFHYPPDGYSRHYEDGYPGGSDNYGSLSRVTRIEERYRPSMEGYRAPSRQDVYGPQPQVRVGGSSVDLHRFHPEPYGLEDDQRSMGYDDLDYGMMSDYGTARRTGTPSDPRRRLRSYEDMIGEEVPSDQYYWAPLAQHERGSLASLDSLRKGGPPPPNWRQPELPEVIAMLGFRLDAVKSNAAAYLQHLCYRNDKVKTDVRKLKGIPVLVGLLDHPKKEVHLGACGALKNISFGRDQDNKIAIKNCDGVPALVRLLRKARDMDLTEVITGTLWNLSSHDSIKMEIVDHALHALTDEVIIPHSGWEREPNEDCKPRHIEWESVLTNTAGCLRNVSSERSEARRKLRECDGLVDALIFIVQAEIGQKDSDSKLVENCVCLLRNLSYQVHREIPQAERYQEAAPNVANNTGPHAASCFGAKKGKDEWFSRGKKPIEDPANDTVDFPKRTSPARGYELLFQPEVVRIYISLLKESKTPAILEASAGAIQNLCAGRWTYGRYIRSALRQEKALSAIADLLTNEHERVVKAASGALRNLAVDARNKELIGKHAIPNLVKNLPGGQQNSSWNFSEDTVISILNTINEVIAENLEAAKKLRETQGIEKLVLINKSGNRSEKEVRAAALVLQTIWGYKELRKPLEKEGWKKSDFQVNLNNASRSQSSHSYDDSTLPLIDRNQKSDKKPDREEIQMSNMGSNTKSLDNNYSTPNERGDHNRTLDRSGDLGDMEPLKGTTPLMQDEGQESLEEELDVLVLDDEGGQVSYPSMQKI
# Chain of UniProt Q9UP83 (Q9UP83 whole entry, looked up): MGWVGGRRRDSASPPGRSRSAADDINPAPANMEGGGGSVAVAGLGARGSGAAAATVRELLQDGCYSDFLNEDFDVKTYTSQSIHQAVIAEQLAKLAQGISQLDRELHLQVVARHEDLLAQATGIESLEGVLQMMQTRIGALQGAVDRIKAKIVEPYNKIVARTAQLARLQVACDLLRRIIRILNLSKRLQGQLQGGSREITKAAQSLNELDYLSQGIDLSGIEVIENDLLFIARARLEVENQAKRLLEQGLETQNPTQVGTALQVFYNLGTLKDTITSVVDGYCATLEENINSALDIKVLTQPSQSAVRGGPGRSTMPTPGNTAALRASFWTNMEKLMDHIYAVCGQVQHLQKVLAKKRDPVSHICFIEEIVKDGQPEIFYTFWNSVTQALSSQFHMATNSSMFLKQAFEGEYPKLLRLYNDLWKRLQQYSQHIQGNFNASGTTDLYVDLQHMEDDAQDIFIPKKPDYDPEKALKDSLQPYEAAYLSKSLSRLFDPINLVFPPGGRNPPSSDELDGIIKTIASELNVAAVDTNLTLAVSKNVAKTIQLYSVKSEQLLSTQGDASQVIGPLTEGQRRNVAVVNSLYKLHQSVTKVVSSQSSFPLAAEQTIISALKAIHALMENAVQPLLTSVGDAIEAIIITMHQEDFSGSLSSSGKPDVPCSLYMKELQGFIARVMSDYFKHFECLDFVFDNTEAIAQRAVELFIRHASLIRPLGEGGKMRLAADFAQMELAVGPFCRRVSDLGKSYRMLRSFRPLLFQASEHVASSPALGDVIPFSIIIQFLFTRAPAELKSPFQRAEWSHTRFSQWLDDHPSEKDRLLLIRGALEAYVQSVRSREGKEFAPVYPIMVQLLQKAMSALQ
# Chain of UniProt Q8IWF6 (Q8IWF6 whole entry, looked up): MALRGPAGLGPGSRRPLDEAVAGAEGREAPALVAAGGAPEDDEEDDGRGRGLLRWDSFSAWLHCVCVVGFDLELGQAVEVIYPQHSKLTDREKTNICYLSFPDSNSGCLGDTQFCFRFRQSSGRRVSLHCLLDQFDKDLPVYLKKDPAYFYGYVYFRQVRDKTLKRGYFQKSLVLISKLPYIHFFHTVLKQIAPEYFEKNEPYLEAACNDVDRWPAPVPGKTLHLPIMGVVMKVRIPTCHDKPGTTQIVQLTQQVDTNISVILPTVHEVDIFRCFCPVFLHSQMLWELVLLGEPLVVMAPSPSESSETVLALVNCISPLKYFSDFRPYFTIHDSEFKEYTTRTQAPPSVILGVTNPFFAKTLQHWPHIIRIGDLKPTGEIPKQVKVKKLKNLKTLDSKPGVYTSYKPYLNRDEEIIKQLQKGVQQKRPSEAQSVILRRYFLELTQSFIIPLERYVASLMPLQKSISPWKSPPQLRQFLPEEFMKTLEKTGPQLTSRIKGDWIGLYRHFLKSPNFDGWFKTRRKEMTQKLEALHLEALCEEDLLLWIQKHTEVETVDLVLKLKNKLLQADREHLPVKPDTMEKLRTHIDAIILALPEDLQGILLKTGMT
# Chain of UniProt Q6UWP2 (Q6UWP2 whole entry, looked up): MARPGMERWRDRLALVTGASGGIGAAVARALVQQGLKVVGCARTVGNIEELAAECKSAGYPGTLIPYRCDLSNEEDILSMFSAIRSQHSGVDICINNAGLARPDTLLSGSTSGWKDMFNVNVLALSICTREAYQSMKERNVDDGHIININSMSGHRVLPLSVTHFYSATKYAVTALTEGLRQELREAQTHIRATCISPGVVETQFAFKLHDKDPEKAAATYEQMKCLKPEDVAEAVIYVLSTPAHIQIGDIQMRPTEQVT
# Chain of UniProt Q9UHD1 (Q9UHD1 whole entry, looked up): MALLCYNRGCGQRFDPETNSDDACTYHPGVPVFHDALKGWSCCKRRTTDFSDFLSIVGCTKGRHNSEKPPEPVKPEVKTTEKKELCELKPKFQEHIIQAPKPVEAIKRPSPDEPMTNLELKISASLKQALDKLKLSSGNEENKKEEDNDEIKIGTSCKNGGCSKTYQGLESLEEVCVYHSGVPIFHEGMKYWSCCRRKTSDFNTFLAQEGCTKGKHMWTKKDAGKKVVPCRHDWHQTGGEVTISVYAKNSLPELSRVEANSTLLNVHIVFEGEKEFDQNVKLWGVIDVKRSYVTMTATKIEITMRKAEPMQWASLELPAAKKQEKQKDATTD
row,Target,log2 fold change
1,CKM (UniProt P06732),-0.039 (inactive)
2,CMIP (UniProt Q8IY22),0.043 (inactive)
3,COG6 (UniProt Q9Y2V7),0.015 (inactive)
4,DGCR8 (UniProt Q8WYQ5),0.015 (inactive)
5,COPZ1 isoform 4 (UniProt P61923),0.004 (inactive)
6,DENND6A (UniProt Q8IWF6),0.019 (inactive)
7,CKAP5 (UniProt Q14008),0.022 (inactive)
8,CNOT2 (UniProt Q9NZN8),0.039 (inactive)
9,COL6A5 (UniProt A8TX70),-0.055 (inactive)
10,DCP1A (UniProt Q9NPI6),0.029 (inactive)
11,COG2 (UniProt Q14746),0.106 (inactive)
12,DEF6 (UniProt Q9H4E7),-0.033 (inactive)
13,CSDE1 isoform 4 (UniProt O75534),0.028 (inactive)
14,CNOT6L (UniProt Q96LI5),0.078 (inactive)
15,DHRS11 (UniProt Q6UWP2),0.023 (inactive)
16,DNAJC1 (UniProt Q96KC8),0.067 (inactive)
17,DOCK7 (UniProt Q96N67),0 (inactive)
18,CTNND1 isoform 3 (UniProt O60716),0.073 (inactive)

row,Target,log2 fold change
1,CHUK (UniProt O15111),-0.045 (inactive)
2,COG5 isoform 2 (UniProt Q9UP83),-0.007 (inactive)
3,CSTB (UniProt P04080),-0.027 (inactive)
4,CHORDC1 (UniProt Q9UHD1),0.002 (inactive)
5,CSTF2 (UniProt P33240),-0.037 (inactive)
6,CIP2A (UniProt Q8TCG1),0.037 (inactive)
7,DOCK8 (UniProt Q8NF50),0.04 (inactive)
8,COQ9 (UniProt O75208),0.002 (inactive)
9,CKS1B (UniProt P61024),-0.017 (inactive)
10,CXXC1 isoform 2 (UniProt Q9P0U4),0.031 (inactive)
11,CXorf38 (UniProt Q8TB03),-0.027 (inactive)
12,DDX54 isoform 2 (UniProt Q8TDD1),0.053 (inactive)
13,CSNK2A1 (UniProt P68400),0.006 (inactive)
14,DMAC2L (UniProt Q99766),0.021 (inactive)
15,DCP2 (UniProt Q8IU60),-0.028 (inactive)
16,CYP51A1 (UniProt Q16850),-0.02 (inactive)
17,CMPK2 (UniProt Q5EBM0),-0.03 (inactive)

# Compound: CCn1cc(-c2ccnc3[nH]c(-c4cccc(CN(C)C)c4)cc23)c(-c2ccc(NC(=O)N(C)C)cc2)n1
# Test: as above
# How it was run: as §1
row,Target,log2 fold change
1,CKM (UniProt P06732),-0.574 (active)
2,CMIP (UniProt Q8IY22),-0.043 (inactive)
3,COG6 (UniProt Q9Y2V7),-0.116 (inactive)
4,DGCR8 (UniProt Q8WYQ5),-0.052 (inactive)
5,COPZ1 isoform 4 (UniProt P61923),-0.015 (inactive)
6,DENND6A (UniProt Q8IWF6),0.017 (inactive)
7,CKAP5 (UniProt Q14008),-0.016 (inactive)
8,CNOT2 (UniProt Q9NZN8),0.17 (inactive)
9,COL6A5 (UniProt A8TX70),-0.834 (active)
10,DCP1A (UniProt Q9NPI6),-0.082 (inactive)
11,COG2 (UniProt Q14746),0.032 (inactive)
12,DEF6 (UniProt Q9H4E7),-0.071 (inactive)
13,CSDE1 isoform 4 (UniProt O75534),0.069 (inactive)
14,CNOT6L (UniProt Q96LI5),-0.422 (active)
15,DHRS11 (UniProt Q6UWP2),-0.03 (inactive)
16,DNAJC1 (UniProt Q96KC8),0.033 (inactive)
17,DOCK7 (UniProt Q96N67),-0.068 (inactive)
18,CTNND1 isoform 3 (UniProt O60716),-0.032 (inactive)

row,Target,log2 fold change
1,CHUK (UniProt O15111),0.111 (inactive)
2,COG5 isoform 2 (UniProt Q9UP83),-0.02 (inactive)
3,CSTB (UniProt P04080),-0.376 (active)
4,CHORDC1 (UniProt Q9UHD1),0.288 (active)
5,CSTF2 (UniProt P33240),-0.053 (inactive)
6,CIP2A (UniProt Q8TCG1),-0.07 (inactive)
7,DOCK8 (UniProt Q8NF50),0 (inactive)
8,COQ9 (UniProt O75208),0.015 (inactive)
9,CKS1B (UniProt P61024),0.391 (active)
10,CXXC1 isoform 2 (UniProt Q9P0U4),-0.072 (inactive)
11,CXorf38 (UniProt Q8TB03),-0.059 (inactive)
12,DDX54 isoform 2 (UniProt Q8TDD1),-0.056 (inactive)
13,CSNK2A1 (UniProt P68400),-0.009 (inactive)
14,DMAC2L (UniProt Q99766),-0.017 (inactive)
15,DCP2 (UniProt Q8IU60),0.059 (inactive)
16,CYP51A1 (UniProt Q16850),-0.103 (inactive)
17,CMPK2 (UniProt Q5EBM0),-0.001 (inactive)
